Bioassay records (PubChem)
E coli Lon inh: inhibits E. coli Lon protease | P0A9M0 | purified E. coli Lon protease, fluorescence polarization | inhibition, % at 7.94 µM | actives 0.42% (n = 360,000); in the data active = inhibition above about 13%, passing the limit was not always enough;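 also: 0% = enzyme with probe and DMSO and 100% = no enzyme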
MCL1-BIM inh: MCL1-BIM-BH3 interaction inhibition (human); Q07820; GST-MCL1 / FITC-Bim-BH3 fluorescence polarization; inhibition, % at 10.9 µM; actives 0.68% (n = 320,000);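 active = inhibition above the mean inhibition of all tested compounds plus 3 SD, set per campaign, cut at about 40% in these data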;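 also: 0% = DMSO wells and 100% = unlabeled Bim-BH3 peptide control; higher means more loss of mP so more displacement of Bim peptide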
Target sequence (Q07820 whole entry, looked up): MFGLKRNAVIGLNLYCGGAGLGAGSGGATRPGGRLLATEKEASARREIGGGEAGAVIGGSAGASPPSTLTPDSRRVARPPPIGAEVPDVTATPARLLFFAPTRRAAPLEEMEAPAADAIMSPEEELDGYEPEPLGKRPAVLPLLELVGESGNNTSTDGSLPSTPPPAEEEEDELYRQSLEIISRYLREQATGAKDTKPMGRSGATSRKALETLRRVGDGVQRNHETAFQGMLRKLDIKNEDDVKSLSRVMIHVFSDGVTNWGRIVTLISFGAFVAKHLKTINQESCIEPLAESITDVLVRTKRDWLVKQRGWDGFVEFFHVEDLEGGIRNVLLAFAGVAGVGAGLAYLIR
Bcl-xL primary: blocks human Bcl-xL binding to Bim BH3 peptide; Q07817; GST-Bcl-xL / FITC-Bim BH3 peptide fluorescence polarization; inhibition, % at 10.9 µM; actives 0.7% (n = 320,000); AID 2129;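 active = inhibition above the mean of all tested compounds plus 3 SD, cutoff set per campaign, cut at about 30% in these data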;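 also: 0% = DMSO wells and 100% = unlabeled Bim-BH3 peptide competitor; inhibitors lower millipolarization by displacing the labeled peptide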
EBV gp42 block: inhibitors of Epstein-Barr virus glycoprotein 42; actives 0.42% (n = 220,000); Q1HVG2; Fluorescence polarization binding assay, mP read-out; inhibition, % (tested at 21.74 µM); in the data active = inhibition above about 50%
GLD-1 TGE inh: GLD-1-TGE RNA interaction inhibition (C. elegans) | Q17339 | purified GLD-1 + fluorescein TGE RNA, fluorescence polarization | inhibition, % at 5.96 µM | actives 0.44% (n = 320,000) | AID 2280;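 active = percent inhibition above a per-plate cutoff, the plate mean of test compounds plus 3 SD, cut at about 30% in these data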;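 also: 0% = DMSO wells with GLD-1 and probe and 100% = wells lacking GLD-1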
MEX-5 binding: C. elegans MEX-5 TCR-2 RNA binding activity; Q9XUB2; MEX-5/FITC-TCR2 RNA binding, fluorescence polarization; hits give low values; activity score (negative = inhibition of binding), % at 10 µM; actives 0.38% (n = 300,000); AID 1832;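 active = inhibition past about -25% in most replicates, and total fluorescence under double the plate's negative control median, limit read from the data; inconclusive = replicates evenly split on the limit, or fluorescence at least double controls; inactive = too little inhibition in most replicates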;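 also: 0% = DMSO and -100% = 5 µM competing unlabeled TCR2 RNA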
* hit, by the source's call; i = inactive; ? = inconclusive; . = no result given; + = active, no number. The list is not random: actives were taken first. Their share in the collection is about 1.4%.

SMILES | E coli Lon inh | MCL1-BIM inh | Bcl-xL primary | EBV gp42 block | GLD-1 TGE inh | MEX-5 binding
Cc1c(NC(=O)Nc2cccc(F)c2)c(=O)n(-c2ccccc2)n1C | -16 | 3 | 8 | . | 121* | -1
COCCNCc1cc(C)n(-c2cc(S(=O)(=O)N3CCOCC3)ccc2N2CCCC2)c1C | 11 | . | . | . | . | .
CCOC(=O)c1cc(N2CCCCC2)nc2ccccc12 | 3 | . | . | . | . | .
COC(=O)c1ccccc1NC(=O)Nc1ncccc1C | -5 | 4 | 5 | 64* | 4 | -2
COc1ccccc1N1C(=O)S/C(=C\c2ccc(C)s2)C1=O | -32 | -69 | -21 | . | -36 | -32*
COCC1CCN(C(=O)CC2C(=O)NCCN2Cc2cccc(Oc3ccccc3)c2)CC1 (stereo not given) | 3 | 7 | 12 | . | 3 | -26*
OC[C@@H]1CN(Cc2ccco2)C[C@H](n2cnc3c(NCc4ccc(F)cc4)ncnc32)O1 | -7 | . | . | . | . | .
C=CCOc1ccc(C2C3=C(CCCC3=O)N(CC(=O)O)C3=C2C(=O)CCC3)cc1OCC | -1 | 8 | 12 | . | 2 | -5
COc1ccc2nc3cc(Cl)ccc3c(Nc3cc(CN4CCCC4)c(O)c(CN4CCCC4)c3)c2n1 | 4 | 19 | 5 | . | -1 | -36*
CC(=O)c1c(C)c(C)c2n1CCn1c(C)ccc1-2 | 10 | 31 | 36* | 0 | 18 | -8
O=C(N/N=C/C(Cl)=C\c1ccccc1)c1cnccn1 | -9 | -2 | 1 | -2 | 7 | -4
CCN1CCN(C(=O)Nc2cc(Cl)ccc2OC)CC1 | 7 | -1 | 0 | -2 | -1 | 1
COC(=O)/C=C1\N/C(=N/c2nc(C)c3cc(OC)ccc3n2)NC1=O | -2 | 2 | 48* | . | 4 | 0
COc1cccc2sc3ccc(NCCC4CCCN4C)cc3c(=O)c12 (stereo not given) | 6 | 30 | 33* | . | 36* | -3
Cc1ccc(-c2ccc(=O)n(CC(=O)NCCN3CCCCC3C)n2)cc1 (stereo not given) | 0 | 41* | 34* | -12 | 12 | -1
NC(=O)[C@@H]1CCCN1Cc1c(C(=O)N2CCc3ccccc3C2)nc2ccc(Cl)cn12 | 1 | 43* | 41* | . | 36* | -32*
Cc1c(C(=O)NCCSCc2cccc(C(F)(F)F)c2)cnn1-c1ccc(Cl)cc1 | 4 | 4 | 4 | -12 | 9 | 0
CNC(=O)c1cn(-c2ccccc2)c(=O)c2ccccc12 | -2 | 41* | 72* | -14 | 72* | -1
CCN(CC(=O)Nc1c(C(=O)OC)[nH]c2ccc(Cl)cc12)c1ccc2c(c1)OCO2 | 8 | 49* | 49* | 11 | 1 | 0
O=C1CCC(=O)N1c1nc2n(n1)C(c1ccccc1)C=C(c1ccc(Br)cc1)N2 (stereo not given) | 5 | 29 | 18 | 51* | 28 | -12
CCOC(=O)C1=C(C)OC(N)=C(C#N)C1c1ccc(O)c(OC)c1 (stereo not given) | -2 | -1 | 0 | -20 | 6 | -40*
O=C(CSc1nc(Nc2ccccc2)nc(N2CCOCC2)n1)NC1CCCCC1 | -8 | 8 | 1 | . | -3 | -6
Cc1ccc(-c2ccccc2)n1-c1ccc(C(=O)O)cc1 | -4 | 10 | 9 | 6 | 3 | -3
Cc1cc(C(F)(F)F)c(C#N)c(SCC(=O)Nc2nc3ccccc3s2)n1 | -19 | 6 | 37* | -64 | 7 | -12
Cc1c(C)n(C)c2ccc(C(=O)NCCCN3CCCC3)cc12 | -4 | 5 | 6 | . | -1 | -4
CCOC(=O)C1Nc2c(F)cc(C)cc2C2C=CCC12 (stereo not given) | . | 36 | 14 | . | -6 | -4
CCN(C(=O)Cn1cc(C(=O)C(=O)N2CCOCC2)c2ccccc21)c1ccccc1 | 5 | 3 | 0 | . | -7 | 1
Cc1ccc2[nH]c(=O)c(C(c3nnnn3CC3CCCO3)N3CCc4ccccc4C3)cc2c1 (stereo not given) | -7 | 25 | 26 | -2 | 4 | -4
CCCc1cc(=O)oc2c(CN3CCCC3)c(O)ccc12 | -7 | -1 | 3 | -17 | -1 | -1
CC(NC(=O)Nc1ccc([N+](=O)[O-])cc1)C(c1cccs1)N1CCCC1 (stereo not given) | 13 | 2 | 52* | -13 | 4 | -2
